# Most compounds without a hit are left out; they make up all but 4.8% or so of the library.
# ssDAF-12 act: S. stercoralis DAF-12 nuclear receptor activators, primary screen, cell-based, luminescence, HEK293, GRIP1 co-expression, lit1-tk-luc. Nuclear hormone receptor DAF-12 (Strongyloides stercoralis). HEK293 ssDAF-12/GRIP1 lit1-tk-luc reporter; % of 3 µM dafachronic acid response. activation, % at 6.8 µM. 1% of 370,000 active;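 active = activation above the mean over all tested compounds plus 3 SD, cut at about 0.9% in these data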
# hgDAF-12 ag: H. glycines DAF-12 receptor agonists, primary screen, cell-based, luminescence, HEK293, GAL4 fusion, UAS-luciferase. activation, % at 6.8 µM. 1.8% of 370,000 active. Nuclear hormone receptor DAF-12 (Heterodera glycines), GAL4 fusion. HEK293 GAL4-hgDAF12 UAS-luciferase reporter, agonist luminescence; normalized to butyrate control;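 active = activation above a cutoff set at the mean of all screened compounds plus 3 SD, cut at about 10% in these data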
# DAX1 inh-1: DAX1 (NR0B1) inhibitors on StAR promoter, primary screen, cell-based, luminescence, SF-1 (NR5A1), full-length DAX-1 | inhibition, % at 6.8 µM | 1.1% of 370,000 active | AID 652010, 2013 | HEK293T StAR-luciferase reporter, SF-1/DAX-1 repression relief;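 active = inhibition above the mean over all tested compounds plus 3 SD, cut at about 3.6% in these data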;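 also: higher inhibition means more luminescence from relief of DAX-1 repression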
# hcDAF-12 act: H. contortus DAF-12 nuclear receptor activators, primary screen, cell-based, luminescence, HEK293, lit1-tk-luc reporter. HEK293 hcDAF-12 lit1-tk-luc reporter; 0% DMSO, 100% Δ7-dafachronic acid. activation, % at 6.8 µM. 1.4% of 370,000 active. AID 652067, 2013;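 active = activation above the mean of all tested compounds plus 3 SD, cut at about 5.5% in these data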
# DAX1 inh-2: DAX1 (NR0B1) inhibitors, primary screen, cell-based, HEK293, Gal4-DAX1, luciferase luminescence; AID 504766, 2011; inhibition, % at 6.75 µM; HEK293 Gal4-DAX1 luciferase reporter; 0.99% of 340,000 active;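 active = inhibition above the mean over all tested compounds plus 3 SD, cut at about 4.2% in these data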;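 also: inhibition shows as a rise in luminescence from relieved DAX1 repression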
# Target sequence (P51843 207-470 limits assumed): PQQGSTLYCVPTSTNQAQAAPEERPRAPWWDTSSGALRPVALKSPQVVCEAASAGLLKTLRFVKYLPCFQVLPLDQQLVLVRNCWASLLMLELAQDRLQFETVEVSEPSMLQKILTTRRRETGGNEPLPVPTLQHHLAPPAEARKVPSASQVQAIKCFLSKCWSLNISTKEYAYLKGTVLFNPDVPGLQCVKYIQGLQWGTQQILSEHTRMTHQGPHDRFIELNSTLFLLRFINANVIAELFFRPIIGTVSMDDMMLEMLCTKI
# SMARCA2 act: SMARCA2 (BRM) function activators, primary screen, cell-based, luminescence, high throughput; activation, % at 9.1 µM; 1% of 370,000 active; MG213 cells, MMTV-luciferase reporter, dexamethasone, overnight; AID 652017, 2013; in the data active = activation above about 7.8%
# SMARCA2 conf: SMARCA2 (BRM) function activators, confirmation, cell-based, luminescence, triplicate; shares compounds with SMARCA2 act; MG213 cells, MMTV-luciferase with dexamethasone, overnight; MG213 cells expressing E1A, Rb sequestered; DMSO wells 0%, reference activator 100%; activation, % at 9.1 µM; 30% of 3,500 active; AID 652260, 2013;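 active = activation above its plate's cutoff, the mean activation of tested wells plus 3 SD, cut at about 7.9% in these data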
# VP16 Luc act: GAL4-VP16 luciferase reporter activation, counter-screen for SMARCA2 (BRM) activator project, cell-based, pG5luc, luminescence, high throughput. AID 686939, 2013. 41% of 3,500 active. shares compounds with SMARCA2 act. activation, % at 9.1 µM. HEK293 GAL4-VP16 pG5luc reporter; scaled: DMSO wells 0%, SAHA wells 100%;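 active = activation above the solvent-only control well mean plus 3 SD, averaged across control plates, cut at about 5.2% in these data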
# Hits are given with their value; n = inactive; x = not tested or not shown.
SMILES,ssDAF-12 act,hgDAF-12 ag,DAX1 inh-1,hcDAF-12 act,DAX1 inh-2,SMARCA2 act,SMARCA2 conf,VP16 Luc act
O=C(NCCCn1ccnc1)C(=O)NCC(c1cccnc1)N1CCN(c2ccccc2)CC1 (stereo unspecified),n,n,n,n,n,n,x,x
COc1ccc(C)cc1S(=O)(=O)N(C)CC(=O)N1CCCCC1,n,n,n,n,n,n,x,x
Cc1nc(NCCc2ccccc2)sc1C(=O)N(C)C,n,n,n,n,n,8.6,n,n
COC(=O)C1=C(C)N(Cc2ccc(F)cc2)C(=S)NC1c1cccc(OC)c1 (stereo unspecified),n,n,n,n,x,8.6,n,n
COc1ccc(C2=Nn3c(nnc3-c3ccco3)SC2)cc1OC,n,n,n,n,n,8.2,13,9.2
On1cnnc1-c1ccccc1,n,n,n,n,n,n,x,x
CCOC(=O)c1c(NC(C)=O)sc2c(OCC(O)CNC(C)(C)C)c(Br)ccc12 (stereo unspecified),n,n,n,n,n,11,8.7,n
CC1(C)OC2CCN3C(C(O)COS3(=O)=O)C2O1 (stereo unspecified),n,n,n,n,n,n,x,x
COc1ccc(OCC(=O)Nc2c(C(=O)N3CCN(C)CC3)oc3ccccc23)cc1,n,n,n,n,n,n,x,x
Nc1ccc2ccc(N)cc2c1,n,n,n,n,x,13,n,n
Nc1cc(N)nc(SCc2ccccc2Cl)n1,n,n,n,n,n,n,x,x
O=c1/c(=C/c2ccc([N+](=O)[O-])cc2)sc2n1CCCN=2,n,n,n,n,n,8.7,11.5,12.6
COc1cc(/C=N/NC(=O)C(Cc2c[nH]c3ccccc23)NC(=O)OCC(C)C)cc([N+](=O)[O-])c1O (stereo unspecified),n,n,n,n,n,n,x,x
Cc1ccc(Cc2c(-c3ccc(Cl)cc3)nc3ccc(Br)cn23)cc1,n,n,n,n,n,n,x,x
Cc1ccc(-c2cc(C(=O)NCc3cnn(C)c3)c3cc(Br)ccc3n2)cc1,n,n,n,n,n,12,n,6.6
COCCN(C(=O)c1ccccc1OC1CCN(S(C)(=O)=O)CC1)C(C)C,n,n,n,n,n,8.1,n,n
Cc1cccnc1NC(=O)CNC(=O)c1sc2ccccc2c1Cl,n,n,n,n,n,n,x,x
CC(C)N(Cc1cn(Cc2ccccc2)nn1)S(=O)(=O)c1ccc(F)cc1Br,n,n,n,n,x,8.7,n,n
COc1ccc(O)c(-c2cc(-c3ccccc3[N+](=O)[O-])[nH]n2)c1,n,n,n,n,n,n,x,x
COc1ccc(C2C(C(=O)N3CCCCC3)c3ccccc3C(=O)N2C)cc1 (stereo unspecified),n,n,n,n,n,n,x,x
CN(c1cccc(NC(=O)COc2ccc(Cl)cc2Cl)c1)S(C)(=O)=O,n,n,n,n,n,9.4,n,9.1
Cc1nnc(SCC(=O)NNC(=O)c2ccccc2)n1Cc1ccccc1,n,n,n,n,n,n,x,x
Clc1ccc(-c2nnc(-c3ccco3)o2)cc1,n,n,n,n,n,13,8.0,8.3
COc1cccc(-c2cnc3c(NC=O)cc(-c4ccccc4)cn23)c1,n,n,n,n,x,n,x,x
CSc1nc(Cl)cc(Nc2ccc(O)cc2)n1,n,n,n,n,n,14.2,n,n

# Compound activity from PubChem.
